Measurements from PubChem BioAssay (NCATS).
Results filed as inconclusive are left out. Values without a mark were called inactive. Calls come from the whole dose curve; as a rule, active = well fitted cell-killing curve with a large enough effect; inconclusive = small, poorly fitted or top-dose-only effect; inactive = flat fitted curve, though single readings scatter.

Experiment: NCATS anti-infectives library activity on HEK293 viability as a counter-qHTS vs the C. elegans viability qHTS (AID 1745854)
Settings: HEK293 viability counter-screen; series mostly up to 41.8 µM; activity change, negative = cytotoxicity: at the top concentration
Excerpt: Assay Development and Screening Technology Laboratory (ADST)
National Center for Advancing Translational Sciences (NCATS), Rockville, MD
National Institute of Health (NIH), Bethesda, Maryland
Caenorhabditis elegans has helped elucidate the evolutionarily conserved genetics underlying pathways and cellular processes implicated in human disease and may be ideally positioned to reveal novel pharmacological properties of exiting drugs. The organism's short life cycle and microscopic size is applicable to the technical requirements of high-throughput screening. Here a quantitative high-throughput screening (qHTS)-based forward chemical biology platform has been developed using C. elegans. 384-well microtiter plate laser scanning cytometry was used in the rapid detection and quantification of the fluorescent protein-encoded phenotype to score worm viability. In a proof-of-concept study, the pharmacological qHTS profile obtained from a library of 643 anti-infective compounds.
1. Inglese, J., Auld, D. S., Jadhav, A., Johnson, R. L., Simeonov, A., Yasgar, A., Zheng, W., and Austin, C. P. (2006) Quantitative high-throughput screening: A titration-based approach that efficiently identifies biological activities in large chemical libraries, P Natl Acad Sci USA 103, 11473-11478.
2. Auld, D. S., Johnson, R. L., Zhang, Y. Q., Veith, H., Jadhav, A., Yasgar, A., Simeonov, A., Zheng, W., Martinez, E. D., Westwick, J. K., Austin, C. P., and Inglese, J. (2006) Fluorescent protein-based cellular assays analyzed by laser-scanning microplate cytometry in 1536-well plate format, Method Enzymol 414, 566-589.
3. Zuck, P., Lao, Z., Skwish, S., Glickman, J. F., Yang, K., Burbaum, J., and Inglese, J. (1999) Ligand-receptor binding measured by laser-scanning imaging, Proc Natl Acad Sci U S A 96, 11122-11127.
PROTOCOL TABLE (as described by Inglese J, Shamu CE and Guy RK. 2007)
SEQUENCE No. (e.g., 1, 2, 3, etc.); […] (e.g., C. elegans, Compounds, Incubation, Read, etc.); VALUE and DESCRIPTION.
1. Compounds. Library compounds and digitonin control added at 25 nL per well to 7 assay ready 1536-well Greiner white/solid bottom high base, TC plates and two DMSO control plates, transferred by Echo acoustic dispenser.
2. Cells. Seed 1500 HEK293 per well in 6 uL into assay ready Greiner 1536-well plates.
3. Incubation. Incubate plated cells with compounds at 37C in 5% CO2, 95% RH for 24 hr.
4. Reagent. Add 4 uL of CellTiter-Glo reagent from Promega per well of Greiner 1536-well plates with BioRAPTR FRD.
5. Incubation. Incubate treated cells at room temperature for 10 min., protect from light.
6. Detector. CellTiter-Glo luminescence measured using CCD-based camera (Viewlux) with settings as follows: Exposure, 1 sec; Gain, High; Speed, Slow; Binning, 2X.
NOTES (numbers refer to Sequence numbers above; values are from representative experiments)
1. NIH Anti-Infectives library pre-dispensed into 7 assay ready 1536-well Greiner white/solid bottom high base, TC plates with Echo 555 acoustic dispenser. Most compounds dispensed at 10 mM high concentration and plated in 7-pt 1:5 inter-plate titration at 25 nl / well for a final assay concentration range of 41.7 uM - 2.7 nM. Two 1536-well Greiner assay plates of DMSO plated as screening controls to be read at the beginning and the end of the screen. Controls included DMSO vehicle control added at 25 nl/well to each well of column 1 and […] (83.3 uM final assay concentration), and Digitonin titrated 1:2 at 25 nl/ well to column 4 in duplicate for a final assay concentration range of 83.3 uM - 2.5 nM.
2. HEK293 cells grown for 48 hr in one T175 culture flask in DMEM high glucose media supplemented with 10% FBS and 1% Pen/Strep antibiotic. Cells trypsinized and diluted in 10 ml supplemented media, strained through 40 µm cell strainer, and diluted to a total volume of 40 ml with supplemented media. […]
% is set by controls: 0 for no effect and ±100 for the full control effect.

Structure (SMILES) | activity change, negative = cytotoxicity
NC(=O)[C@@H](CCC(F)(F)F)N(Cc1ccc(-c2ncon2)cc1F)S(=O)(=O)c1ccc(Cl)cc1 | -4.62%
C[C@H](NC(=O)C(=O)Nc1ccccc1C(C)(C)C)C(=O)N[C@@H](CC(=O)O)C(=O)COc1c(F)c(F)cc(F)c1F | -18.7% [at 8.35 µM]
CC(=O)N[C@@H](CS)C(=O)O | -10.9%
CC(=O)CCCCn1c(=O)c2c(ncn2C)n(C)c1=O | -23.7%
CCS(=O)(=O)N1CC(CC#N)(n2cc(-c3ncnc4[nH]ccc34)cn2)C1 | 8.82%
CN1CCN(CCOc2cc(OC3CCOCC3)c3c(Nc4c(Cl)ccc5c4OCO5)ncnc3c2)CC1 | -10.9%
O=C(Nc1c(Cl)cncc1Cl)c1ccc(OC(F)F)c(OCC2CC2)c1 | -14.5%
C=CCc1ccc(O)c(-c2ccc(O)c(CC=C)c2)c1 | -9.18%
O=C1NC(=O)C(c2ccccc2)(c2ccccc2)N1 | -1.78%
CCCCCN(C)CCC(O)(P(=O)(O)O)P(=O)(O)O | -3.04% [at 3.71 µM]
O=C(O)c1ccc(-c2c[nH]c3ncc(-c4ccccc4)cc23)cc1C1CCCC1 | -14.2%
O=C(O)CCC1CCC(c2cc(F)ccc2F)(S(=O)(=O)c2ccc(Cl)cc2)CC1 (stereo not given) | -9.9%
CC#CCn1c(N2CCC[C@@H](N)C2)nc2c1c(=O)n(Cc1nc(C)c3ccccc3n1)c(=O)n2C | 5.94%
Cn1c(N2CCCCS2(=O)=O)nc(C(=O)NCc2ccc(F)cc2)c(O)c1=O | -8.5%
CC1CCC(C(=O)N(c2cc(C#CC(C)(C)C)sc2C(=O)O)C2CCC(O)CC2)CC1 (stereo not given) | -2.37%
